The results in this text go back to PubChem BioAssay AID651820 (National Center for Advancing Translational Sciences (NCATS), 2012).

The whole screen tested about 340,000 compounds, of which about 12,000 (3.5%) were called active. Entries that show only a call come without a potency. Inconclusive results (about 18%) are left out. Only a selection was taken, and actives are over-represented in it overall. Unmarked numbers belong to inactive results. Calls follow the shape of the dose curve; as a rule, active = well fitted inhibition curve with a large enough effect; inconclusive = small, poorly fitted or top-dose-only effect, or another doubt; inactive = no such curve, though single readings can be large or run the other way.

The assay can be described thus: qHTS Assay for Inhibitors of Hepatitis C Virus (HCV). As to conditions: Huh7.5.1 HCVcc-Cre infection, luciferase reporter, 44 h; series mostly up to 41.8 µM. From the text: Hepatitis C virus (HCV) infects about 200 million people in the world. Many infected people progress to chronic liver disease including cirrhosis with a risk of developing liver cancer. To date, there is no effective vaccine for hepatitis C. Current therapy based on interferon is only effective in about half of the patients and is associated with significant adverse effects. The fraction of people with HCV who can complete a successful treatment is estimated to be no more than 10 percent. Recent development of direct-acting antivirals against HCV, such as protease and polymerase inhibitors, is promising but still requires combination with peginterferon and ribavirin for maximal efficacy. In addition, these agents are associated with high rate of resistance and many have significant side effects. Due to the lack of a culture system for infectious HCV, the search for new HCV drugs has been greatly hampered. […] High-throughput screening (HTS) with an infectious HCV system would cover the complete spectrum of potentially druggable targets in all stages of HCV lifecycle, and would have more biological relevance than other cell-based assays. Moreover, targeting several key processes in the viral life cycle may not only increase antiviral efficacy; more importantly, it may also reduce the capacity of the virus to develop resistance to the compound. The goal of this project is to identify novel HCV inhibitors as new therapies for hepatitis C, using a highly sensitive and specific assay platform which is based on a HCV infectious cell culture system established in the laboratory and adapted for high-throughput HCV drug screen. NIH Chemical Genomics Center [NCGC] NIH Molecular Libraries Probe Centers Network [MLPCN] MLPCN Grant: MH095511 Assay Submitter (PI): Jake Liang, NIDDK
The assay will start with plating 1,000 cells/well in 3 µL volume and culture for 4 h. Then 23 nL of compounds from the library collection will be added to each well, followed by adding 2.5 µL of HCVcc-Cre virus (~ 0.5 moi) and further cultured for 44 h before the luciferase assay. A volume of 4.5 µL luciferase substrates will be added to each well and the plates will be incubated at room temperature for 15 min. and then read for 15 sec. for the luciferase activity
In general terms: In qHTS, concentration-response curves come from the screen itself.
`CCN(CC)S(=O)(=O)c1ccc(N(C)CCc2ccc(OC)c(OC)c2)nc1`: the Potency result is “inactive”. Turning to `Cc1ccc(N(CC(=O)Nc2cccc(N(C)S(C)(=O)=O)c2)S(C)(=O)=O)cc1`, the Potency result was “inactive”.

Regarding `CCC1(C)COC(c2ccc(OC)c(OC)c2)OC1` (stereo unspecified), the Potency result was “inactive”. Consider `Cc1csc(NC(=O)c2ccc(C)s2)n1`, for which the Potency entry was “inactive”. Same read-out and setting: for `O=C(Nc1ccccc1Cl)/C(Cl)=C(\Cl)S(=O)c1ccccc1` (stereo unspecified) the value was 11.2 µM (active); for `CCOC(=O)[C@H]1[C@H]2COc3ccc(C)cc3[C@@H]2N2C(=O)CN(Cc3ccc(F)cc3)C(=O)[C@@]12C`, “inactive”; for `CCn1c(/C=N/NC(=O)c2ccc(OC)cc2)nc2ccccc21`, 17.8 µM (active).

For `Cc1cc(C(=O)OCC(=O)N2C(C)CCCC2C)c2ccccc2n1` (stereo unspecified), the Potency entry is “inactive”. The same measure, in the same setting: for `CC(c1nnc(SCC(=O)Nc2sccc2C#N)n1-c1ccc(Cl)cc1)N(C)C` (stereo unspecified) the value was 22.4 µM (active); for `O=C1CCCC2=C1C(c1ccccc1)n1c(s/c(=C/c3cccc(F)c3)c1=O)=N2` (stereo unspecified), “inactive”; for `CCCC(=O)NC(C)C(c1cccs1)N1CCN(c2ccccc2)CC1` (stereo unspecified), “inactive”. On the same count and under the same terms, in the case of `CCOC(=O)C1CCCN(C(=O)c2ccc(C)c(S(=O)(=O)N3CCCCC3)c2)C1` (stereo unspecified) it was “inactive”; in that of `Cn1c(SCC(=O)Nc2ccc(N3CCOCC3)cc2)nnc1C(F)(F)F`, “inactive”. Still for that read-out and setting: for `CCOC(=O)CC1(NC(=O)c2cc(COc3cncc(Cl)c3)on2)CCCCC1` the value was 10 µM (active); for `CC(=O)Nc1ccc(NC(=O)C(C)OC(=O)C2CC(=O)N(CCc3ccccc3)C2)cc1` (stereo unspecified), “inactive”; for `Cc1ccc(S(=O)(=O)N2CC(O)C[C@H]2C(=O)OCC(=O)Nc2ccc(N3CCOCC3)cc2)cc1C` (stereo partly specified), “inactive”.

For the compound `Cc1ccsc1C(=O)NC1CCCCC1C` (stereo unspecified), the Potency entry was “inactive”.

For `COc1ccc(C(=O)OCC(=O)c2ccc(Cl)s2)c(OC)c1OC`, the Potency is 2.51 µM (active).

Turning to `CCN1C(=O)[C@H]2[C@@H](c3ccc(C)cc3)N3C(=O)N(c4cccc(Br)c4)C(=O)[C@@]3(CC)[C@H]2C1=O`, the Potency result is “inactive”.

As for `S=C(Nc1ccc(Cl)cc1Cl)N1CCCC1`, the Potency result is “inactive”. Consider `COc1ccc(C(C(=O)NC2CCCCC2)N(C(=O)c2snc(C(N)=O)c2N)c2ccccc2OC)cc1` (stereo unspecified), for which the Potency result is “inactive”. The same measure, in the same setting: in the case of `O=C1c2ccccc2C(=O)C1c1ccccc1F` it was “inactive”; in that of `CN(c1ccccc1)S(=O)(=O)c1cc(C(=O)N2CCN(c3ncccn3)CC2)ccc1Cl`, “inactive”. `CCCN=C1N(C)C[C@@H]2[C@@H]3C(=O)N(Cc4ccccc4)C(=O)[C@@H]3[C@](C)(C(=O)OC)N12`: the activity change, negative = inhibition was 12% [at 8.37 µM].

On to `CCCC(NCC(=O)Nc1ccccc1C(=O)NC1CC1)c1ccccc1` (stereo unspecified), for which the Potency entry is “inactive”.

For the compound `O=C(Cc1ccc(Br)cc1)NCCc1ccccc1`, the Potency entry is “inactive”.

On to `COC(=O)CCCCCN1C(=O)NC(c2ccc(-c3ccccc3)cc2)C(C(=O)OCc2ccccc2)=C1C` (stereo unspecified), for which the activity change, negative = inhibition is 4.51% [at 8.37 µM].

`CC(=O)CC(CC(=O)NC1CCCCC1)c1ccccc1` (stereo unspecified): the Potency result is “inactive”. Still for that read-out and setting: for `CC1=NNC(=O)C1Cc1c(Cl)cccc1Cl` (stereo unspecified) the value was “inactive”; for `COc1ccc(C(=O)N2CCN(c3ncccn3)CC2)cc1S(=O)(=O)N1CCOCC1`, “inactive”; for `Brc1ccc(CN2CC[C@H]3C=CCc4cccc(c43)C2)cc1`, “inactive”. Same read-out and setting: in the case of `CCNCCC(=O)N1c2ccccc2Sc2ccc(NC(=O)OCC)cc21` it was 12.6 µM (active). The same measure, in the same setting: in the case of `COc1ccc(C(=O)COC(=O)c2c(C)noc2C)cc1Cl` it was “inactive”; in that of `O=C(NCC1CCCO1)c1cc2c(s1)CCCC2` (stereo unspecified), “inactive”. With `Cc1ccc(NC(=O)C(C)OC(=O)Cc2c[nH]c3ccccc23)cc1S(=O)(=O)N1CCOCC1` (stereo unspecified), the Potency result was “inactive”. The same measure, in the same setting: for `O=C(COc1ccccc1Cl)N1N=C(c2cccs2)CC1c1ccco1` (stereo unspecified) the value was “inactive”; for `CN(Cc1cccnc1)C(=O)c1cc(COc2ccc3ncccc3c2)on1`, 3.98 µM (active). Still for that read-out and setting: in the case of `CCCS(=O)(=O)N1CCC(CCOc2ccccc2)(C(=O)OCC)CC1` it was “inactive”. As for `COc1ccc(-c2cnc(SCCNC(=O)c3ccc4c(c3)OCO4)[nH]2)cc1`, the activity change, negative = inhibition was 14.4% [at 8.37 µM]. With `CN1C(C(=O)NCc2ccco2)CC2Cn3c(nc4ccccc43)C21` (stereo unspecified), the Potency result was “inactive”. On the same count and under the same terms, in the case of `C/C(=N\NC(=O)Cc1ccc(Cl)cc1)c1ccccn1` it was 7.08 µM (active).

Turning to `Cc1ccc(NS(=O)(=O)c2ccc(C(=O)NCCCN3CCOCC3)cc2)cc1`, the Potency entry is “inactive”.

As to `CCOC(=O)C(=Cc1ccccc1OC)C(=O)OCC`, the Potency is 25.1 µM (active). Same read-out and setting: for `O=C(Nc1ccccc1Cl)Nn1cnnc1` the value was “inactive”; for `COC(=O)c1sccc1NC(=O)c1cc(OC)c(OC)c(OC)c1`, “inactive”; for `COc1ccc2nc3n(c(=O)c2c1)-c1cc(C)ccc1C(=O)NC3Cc1ccc(O)cc1` (stereo unspecified), “inactive”. With `N#CCCN(C(=O)COC(=O)c1ccc(S(=O)(=O)N2CCCCCC2)cc1)c1ccccc1`, the Potency result is “inactive”. The same measure, in the same setting: for `Cc1c(NC(=O)CSc2nnc(-c3cccnc3)n2N)c(=O)n(-c2ccccc2)n1C` the value was “inactive”; for `Cc1cc(/C=N/NC(=O)c2cccnc2)c(C)n1CC(C)C`, “inactive”; for `COc1ccccc1/C=C/C1=NC(=C\N(C)C)/C(=O)O1`, 11.2 µM (active).

With `OCC(O)C1OCOC(C(O)CO)C1O` (stereo unspecified), the Potency result was “inactive”.
